Data taken from PubChem BioAssay (NCATS).
Records with an inconclusive call do not appear. A call without a number means that no potency is given here. Calls of active or inactive are those of the source. Calls follow the shape of the dose curve; as a rule, active = well fitted cell-killing curve with a large enough effect; inconclusive = small, poorly fitted or top-dose-only effect, or effect the other way; inactive = no such curve, though single readings can be large or run the other way.

Test: Quantitative High-Throughput drug screen in 47 multiple myeloma cell lines against the NCATS MIPE library collection: XG6_PLB cell viability assay (AID 1919865); also: nearly all actives have a fitted effect of over 40% in size
Conditions: XG6 myeloma viability, CellTiter-Glo ATP luminescence, 48 h; series mostly up to 45.8 µM
How it was run: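 Readout: median RLU from CellTiter-Glo after 5 min at room temperature. Preceding step was 48 h drug treatment of 500 cells/well at 37 °C, 5% CO2, with DMSO-only and media-only control wells.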
Potency is read from the fitted curve at half-maximal effect.

Structure (SMILES)	Potency
C[C@H]([C@H](O)CCC(C)(C)O)[C@H]1CC[C@@]2(O)C3=CC(=O)[C@@H]4C[C@@H](O)[C@@H](O)C[C@]4(C)[C@@H]3CC[C@]12C	inactive
C1=C2CCCN[C@H]2[C@@H]2C[C@H]1[C@@H]1CCCCN1C2	inactive
CC(=Cc1csc(C)n1)[C@@H]1C[C@H]2O[C@@H]2CCC[C@H](C)[C@@H](O)[C@@H](C)C(=O)C(C)(C)[C@@H](O)CC(=O)O1	inactive
Clc1ccccc1C(c1ccccc1)(c1ccccc1)n1cccn1	inactive
CO[C@H]1CCC(O[C@H]2C[C@H]([C@]3(C)CC[C@]4(C[C@H](O)[C@@H](C)[C@@H]([C@@H](C)C=C(C)C(=O)[C@H](C)C[C@H](C)C(=O)O)O4)O3)O[C@]3(O[C@@H]([C@H]4O[C@@](O)(CO)[C@H](C)C[C@H]4C)C[C@H]3C)[C@H]2C)O[C@H]1C (some centres undefined)	0.418 µM (active)
COC1=CC(C)=C[C@@H](C)[C@@H](O)[C@@H](C)CC(C)=CC=C[C@H](OC)[C@H]([C@@H](C)[C@@H](O)[C@H](C)[C@@]2(O)C[C@@H](O)[C@H](C)[C@@H](C(C)C)O2)OC1=O	0.001 µM (active)
O=c1[nH]c2ccc(Cl)cc2c(N[C@@H]2CN3CCC2CC3)c1-c1nc2ccccc2[nH]1	0.0372 µM (active)
CC(C)(C)[C@]1(O)C[C@@H]2OC(=O)C[C@@]23C(=O)O[C@@H]2OC(=O)[C@H](O)C213 (some centres undefined)	inactive
COc1ccc(N(C(=O)Oc2c(C)cccc2C)c2ccnc(Nc3ccc(N4CCN(C)CC4)cc3)n2)c(OC)c1	0.332 µM (active)
